E coli growth-1 – E. coli V3065 growth inhibition, primary screen, counter-screen for AddAB inhibitor project, absorbance, OD600; inhibition, % at 11.9 µM; AID 449728, 2010; hit rate 0.27% among 330,000; 18 h;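 active = inhibition above the campaign's mean inhibition across all tested compounds plus 3 SD, cut at about 9.9% in these data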;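 also: uninfected addAB+ strain grown without phage in ampicillin broth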
Tat export inh – E. coli Tat export inhibitors, primary screen, MC4100, TorA-mCherry reporter, fluorescence, single point; hit rate 0.036% among 340,000; inhibition, % at 10 µM; AID 488895, 2010;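 active = mean replicate inhibition at least 50% and at least half of replicates individually reaching 50%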;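 also: exported cargo escapes ClpAP degradation while cytoplasmic cargo is degraded and loses fluorescence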
E coli growth-2 – E. coli growth inhibition, primary screen, OD600. Escherichia coli growth, 23 h; stronger effect = lower value. OD600 absorbance (no concentration beside the values). hit rate 0.21% among 330,000. AID 1053175, 2014;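 active = OD600 absorbance below the run mean of sample wells minus 3.6 SD, in any replicate, cut at about 0.56 in these data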
AddAB inh – growth inhibition of E. coli expressing H. pylori AddAB, primary screen, AddAB inhibitor project, absorbance; inhibition, % at 11.9 µM; hit rate 0.29% among 330,000; in the data active = inhibition above about 12%
phage Ecoli inh – growth loss of phage-infected E. coli, primary screen, RecBCD inhibitor project, absorbance, with phage, HTS; inhibition, % at 11.9 µM; hit rate 0.26% among 360,000; AID 651602, 2012; in the data active = inhibition above about 11%
AddAB conf – growth loss of phage-infected E. coli expressing H. pylori AddAB, confirmation, AddAB inhibitor project, absorbance, E. coli V3065, T4 phage, triplicate; OD; T4 phage with gene 2 nonsense mutations; shares compounds with AddAB inh; hit rate 64% among 880; inhibition, % at 11.9 µM;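 active = mean inhibition above a set limit taken from the earlier primary screen, cut at about 13% in these data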;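 also: higher means less bacterial growth since AddAB block lets phage replicate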
RecBCD counter – growth loss of RecBCD+ E. coli with mutant T4 phage, counter-screen for AddAB inhibitor project, absorbance, V66 E. coli. shares compounds with AddAB inh. OD growth. inhibition, % at 11.9 µM. hit rate 73% among 880. AID 488955, 2010;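 active = mean inhibition above the mean of solvent-only control wells plus 3 SD, cut at about 4% in these data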;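 also: optical density read after an 18 h incubation at 37 °C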
bact viab count – bacterial viability inhibition counter-screen, confirmation, counter-screen for AddAB inhibitor project, absorbance. shares compounds with AddAB inh. absorbance (AddAB counterscreen). inhibition, % at 11.9 µM. hit rate 35% among 880; in the data active = inhibition above about 25%
Each line names hits and unclear results; the compound was inactive in the other large screens (follow-up assays come after a bar, where shown). An excerpt weighted towards active compounds, which were near 0.5% of everything screened.

c1ccc2c(c1)[nH]c1ccccc12	none
CCOC(=O)CCCc1ccc(C(C)=NNC(=S)NC)cc1	none (no result: E coli growth-1, Tat export inh, AddAB inh, phage Ecoli inh)
CC1C(C#N)=C(N)OC2=C1C(=O)CC(c1ccccc1)C2 (stereo unspecified)	E coli growth-1 73.5, AddAB inh 97.1 | AddAB conf inactive | RecBCD counter inactive | bact viab count inactive
O=c1c2c3c(sc2ncn1N=Cc1ccccc1)CCCC3	none (no result: E coli growth-1, Tat export inh, AddAB inh, phage Ecoli inh)
CC(=O)c1c(C)n([O-])c2ccc(C)cc2[n+]1=O	E coli growth-1 24.1, E coli growth-2 0.43, AddAB inh 23.2 | AddAB conf 68.3 | RecBCD counter 8.3 | bact viab count 53.2
COC(=O)C1N2C(=O)C(NC(=O)COc3ccccc3)C2SC1(C)C (stereo unspecified)	none (no result: E coli growth-1, Tat export inh, AddAB inh, phage Ecoli inh)
CCCCNC(=O)O[C@@H]1C[C@H]2CCCC(=O)N3CC[C@@H](C1)[C@@H]23	none (no result: E coli growth-2)
CC(NC(=O)c1nc[nH]c1C(=O)N1CCc2ccccc2C1)c1ccccc1 (stereo unspecified)	none (no result: E coli growth-1, Tat export inh, AddAB inh, phage Ecoli inh)
CCc1ccc(C(C(=O)NCc2ccccc2)N(C(=O)c2csnn2)C2CC2)cc1 (stereo unspecified)	E coli growth-1 45.9, AddAB inh 98.6 | AddAB conf inactive | RecBCD counter inactive | bact viab count inactive
CC(C)CCN(C)C1CCN(C(=O)Nc2c(F)cccc2F)CC1	AddAB inh 27.6 | AddAB conf inactive | RecBCD counter inactive | bact viab count inactive
C=Cc1ncc(OC)c2c1[nH]c1ccccc12	E coli growth-2 0.49 (no result: phage Ecoli inh)
COc1ccc(CNC(=O)CC2C(=O)N(CCc3ccccc3)CC2Cc2ccccc2)cc1 (stereo unspecified)	none (no result: E coli growth-1, Tat export inh, AddAB inh, phage Ecoli inh)
Cc1nnc(NN=Cc2ccco2)n1N	none (no result: E coli growth-1, Tat export inh, AddAB inh, phage Ecoli inh)
COc1ccc(C=NNc2cc(C)nc3ccccc23)cc1	E coli growth-2 0.49 (no result: E coli growth-1, Tat export inh, AddAB inh, phage Ecoli inh)
C=CCn1c(=O)c(C(=O)NCc2ccccc2)c(O)c2ccccc21	E coli growth-1 11
Cc1ccnc(NC(c2cccnc2)c2ccc3cccnc3c2O)c1 (stereo unspecified)	E coli growth-1 12.1, Tat export inh inconclusive, AddAB inh 12.2, phage Ecoli inh 14.8 | AddAB conf inactive | RecBCD counter 12.4 | bact viab count inactive
CC1(C)Oc2ccc3ccc(=O)oc3c2C(=CNc2ccc(O)cc2)C1=O	none (no result: E coli growth-1, Tat export inh, AddAB inh, phage Ecoli inh)
COc1cccc(NC(=O)c2ccc3c(c2)N(C)CCS3)c1	none
COc1ccc(C=NNC(=O)c2ccc(-c3ccccc3)cc2)cc1O	none (no result: E coli growth-1, Tat export inh, AddAB inh, phage Ecoli inh)
CC(C)(C)CC(=O)Nc1nnc(C(F)(F)F)s1	none
CC(=O)c1cc(F)c(N2CCN(C(=O)c3ccco3)CC2)cc1C	none
CCCCCC1CN(Cc2ccc(OC)cc2)C(=O)C1CC(=O)NCc1ccccc1 (stereo unspecified)	none (no result: E coli growth-1, Tat export inh, AddAB inh, phage Ecoli inh)
Oc1cc(-c2ccncc2)cc2cccnc12	none
Nc1nonc1C(=O)NCCN=Cc1cc(Cc2ccccc2)cc(Br)c1O	Tat export inh inconclusive, AddAB inh 18 (no result: phage Ecoli inh) | AddAB conf 20 | RecBCD counter 8.8 | bact viab count inactive
CN(C)C1=NCC(Cc2ccccc2)N1CCCC1CCCC1 (stereo unspecified)	none (no result: E coli growth-1, Tat export inh, AddAB inh, phage Ecoli inh)
O=C(O)c1ccc(C=NNc2ccc(S(=O)(=O)N3CCCC3)cc2[N+](=O)[O-])cc1	none (no result: E coli growth-1, Tat export inh, AddAB inh, phage Ecoli inh)
CCCCCCCCC[n+]1cccc2c3ccccc3ccc21	E coli growth-1 16, E coli growth-2 0.49, AddAB inh 15 (no result: phage Ecoli inh) | AddAB conf inactive | RecBCD counter 6.6 | bact viab count inactive
O=C(O)c1ccccc1C(=O)Nc1ccc(S(=O)(=O)Nc2nccs2)cc1	E coli growth-1 11.0
CC(=NNC(=S)NCc1ccccc1)c1cccc(Br)c1	none (no result: E coli growth-1, Tat export inh, AddAB inh, phage Ecoli inh)
C/C(=N\OCc1nc2ccccc2c(=O)n1/N=C/c1cc(C)cc([N+](=O)[O-])c1O)c1ccccc1	none (no result: E coli growth-2)
CCC(CC)C1C(C#N)=C(N)Oc2cc(C)oc(=O)c21 (stereo unspecified)	none
CCOc1cc(N)c(Cl)cc1C(=O)NCC1CN(Cc2ccc(F)cc2)CCO1 (stereo unspecified)	E coli growth-1 92.5, E coli growth-2 0.0635, AddAB inh 98.6 | AddAB conf 101.0 | RecBCD counter 11.6 | bact viab count 97.9
CC(C)N1CCc2c(sc(NC(=O)c3ccc(S(=O)(=O)N4CCc5ccccc54)cc3)c2C(N)=O)C1	Tat export inh 61.6 (no result: phage Ecoli inh)
CC1=NN(C(N)=S)C(=O)C1N=Nc1cccc2ccccc12 (stereo unspecified)	E coli growth-1 13.8 (no result: Tat export inh, E coli growth-2, phage Ecoli inh)
CCCNC(=O)c1ccc2c(=O)c(O)c(-c3ccsc3)[nH]c2c1	E coli growth-1 17.8, AddAB inh 17.8 (no result: E coli growth-2, phage Ecoli inh) | AddAB conf 12.6 | RecBCD counter 12.4 | bact viab count inactive
CCOc1ccc(NC(=O)CCNC(=O)c2ccco2)cc1	AddAB inh 13.5 | AddAB conf inactive | RecBCD counter 4.7 | bact viab count inactive
CCOc1ccc2[nH]c(C(=O)NN=Cc3ccccc3OC)cc2c1	none (no result: E coli growth-1, Tat export inh, AddAB inh, phage Ecoli inh)
COc1ccc(C(=O)ON=C(N)c2ccccc2)c(OC)c1	none (no result: E coli growth-1, Tat export inh, AddAB inh, phage Ecoli inh)
CCOC(=O)c1cc2n(c1N=CN(C)C)-c1ccccc1C2=O	none (no result: E coli growth-1, Tat export inh, AddAB inh, phage Ecoli inh)
Cc1ccc(C(=O)NNC(=O)c2cc3ccccc3cc2O)cc1	none
Cc1ccc(NC(=S)NN=Cc2cccn2Cc2ccccc2F)cc1	none (no result: E coli growth-1, Tat export inh, AddAB inh, phage Ecoli inh)
CCCCN1C(=N)N([C@@H](CN2CCC[C@H]2CN2C(N)=NC[C@@H]2Cc2ccccc2)C(C)C)C[C@H]1Cc1ccccc1	none (no result: E coli growth-2)
O=C(N/N=C/C(Br)=C\c1ccccc1)c1ccc2nc[nH]c2c1	AddAB inh 12 (no result: E coli growth-2) | AddAB conf inactive | RecBCD counter inactive | bact viab count inactive
CCC(=NNC(=O)c1ccc(N(C)C)cc1)c1ccccc1	none (no result: E coli growth-1, Tat export inh, AddAB inh, phage Ecoli inh)
O=C(Nc1ccccc1)C1CC=CC2CCN(C3CCCCC3)C(=O)C21 (stereo unspecified)	none (no result: E coli growth-1, Tat export inh, AddAB inh, phage Ecoli inh)
O=C(CCN1CCOCC1)NNC(=S)NC(=O)c1ccc(Br)cc1	E coli growth-2 0.47
C(=C\c1nc2ccccc2[nH]1)/c1ccccc1	E coli growth-2 0.53
COc1ccc(C=C(CC(=O)O)c2nc3ccccc3o2)cc1	none (no result: E coli growth-1, Tat export inh, AddAB inh, phage Ecoli inh)
Cn1c(=O)c2c(nc(NN=Cc3ccc(OC(=O)c4ccco4)cc3)n2Cc2ccccc2Cl)n(C)c1=O	none (no result: E coli growth-1, Tat export inh, AddAB inh, phage Ecoli inh)
CCn1cc(C(=O)O)c(=O)c2cc(F)c(N3CCN(S(=O)(=O)c4ccc5c(c4)OCCO5)CC3)cc21	E coli growth-1 48, E coli growth-2 0.083, AddAB inh 94 | AddAB conf 101 | RecBCD counter 13 | bact viab count 99
CN(C)C1C(=O)C(C(N)=O)=C(O)[C@@]2(O)C(=O)C3=C(O)c4c(O)ccc(Cl)c4C(O)C3CC12 (stereo partly specified)	E coli growth-2 0.063 (no result: E coli growth-1, Tat export inh, AddAB inh, phage Ecoli inh)
C/C(CC(=O)Nc1cc(C)ccn1)=N\NC(=O)c1cccc(C)c1O	phage Ecoli inh 11 (no result: E coli growth-2)
Fc1cccc(NC(=S)NCc2ccccc2Cl)c1	E coli growth-1 10.7, AddAB inh 19.0 | AddAB conf 32.6 | RecBCD counter 25.8 | bact viab count 33.5
Cc1cc(C)cc(NC(=O)Cn2cc3c(n2)CCCCC3)c1	none (no result: Tat export inh, phage Ecoli inh)
Cc1cc(N/N=C/c2ccc(O)cc2O)nc(-c2ccccc2O)n1	AddAB inh 14 (no result: E coli growth-2, phage Ecoli inh) | AddAB conf 17 | RecBCD counter 7.1 | bact viab count inactive
COc1cccc(C=NNc2ncnc(Cl)c2N)c1O	E coli growth-2 0.175 (no result: E coli growth-1, Tat export inh, AddAB inh, phage Ecoli inh)

Assay outcomes deposited in PubChem by several laboratories.
